In PubChem BioAssay (NCATS):
Results filed as inconclusive are left out. The source made the active and inactive calls. Calls follow the shape of the dose curve; as a rule, active = well fitted curve in the direction sought with a large enough effect; inconclusive = small, poorly fitted or top-dose-only effect, or another doubt; inactive = no such curve, though single readings can be large; an effect the other way counts as inactive or inconclusive.

How the values were obtained:
[1] = target: Glutathione peroxidase 1 (Homo sapiens) (UniProt P07203); assay: Primary qHTS Assay for Inhibitors of Recombinant Selenoprotein Glutathione Peroxidase 1 (GPX1) (AID 1845191); also: nearly all actives have a fitted effect of over 65% in size; as to activity, negative = inhibition: % is scaled to controls: 0 for no effect and ±100 for the full control effect
Glutathione peroxidase 1 (Homo sapiens), sequence (P07203 whole entry, looked up): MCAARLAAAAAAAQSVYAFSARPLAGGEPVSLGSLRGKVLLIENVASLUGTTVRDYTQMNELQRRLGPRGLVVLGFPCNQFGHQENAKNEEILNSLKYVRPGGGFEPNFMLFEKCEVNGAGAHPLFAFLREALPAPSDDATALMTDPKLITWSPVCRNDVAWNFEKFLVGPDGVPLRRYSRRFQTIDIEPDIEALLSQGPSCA
Summary of the method: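 GPX1 10 nM, GR 100 nM, GSH 1 mM, NADPH 0.5 mM, CHP 0.5 mM (final). 30-min cpd preincubation, RT. Ex340/Em450 read t=0, t=15 min.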

[2] = target: Phospholipid hydroperoxide glutathione peroxidase GPX4 (Homo sapiens) (UniProt P36969); assay: Primary qHTS Assay for Inhibitors of Recombinant Selenoprotein Glutathione Peroxidase 4 (GPX4) (AID 1845192); also: nearly all actives have a fitted effect of over 65% in size
Phospholipid hydroperoxide glutathione peroxidase GPX4 (Homo sapiens), sequence (P36969 whole entry, looked up): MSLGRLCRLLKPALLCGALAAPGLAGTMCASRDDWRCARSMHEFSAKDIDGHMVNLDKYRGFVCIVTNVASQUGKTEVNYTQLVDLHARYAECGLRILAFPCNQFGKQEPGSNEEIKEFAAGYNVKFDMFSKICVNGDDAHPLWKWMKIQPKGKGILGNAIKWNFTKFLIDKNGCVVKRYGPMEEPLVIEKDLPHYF
Summary of the method: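 qHTS, GR-coupled: GPX4 200 nM + cpd 30 min RT → GSH 1 mM, NADPH 0.5 mM, GR 100 nM → CHP 0.5 mM start; fluor 340/450 at t0 and t15 min; no-enzyme wells as control.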

[3] = tested on: Nanoluciferase (engineered Oplophorus gracilirostris luciferase); assay: Primary Nanoluciferase (NLuc) qHTS assay for identification of artifact compounds. (AID 1845222); also: series mostly up to about 54 µM
Summary of the method: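 Luminescence read-out of secreted NLuc in S16 cell conditioned medium (1:55); compounds tested with 15 min RT preincubation, then Nano-Glo substrate 1:100, 5 min. % inhibition vs no-enzyme and DMSO controls, 4-parameter Hill fit.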

[4] = Primary redox qHTS assay for identification of artifact compounds. (AID 1845223);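 also: 0% = DMSO and 100% = reference compound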
Summary of the method: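 Redox-cycling detection via DTT (250 uM final) oxidation coupled to Amplex Red (25 uM)/HRP (250 mU/mL) in HBSS. 15 min preincubation plus 30 min after DTT, room temperature. Ex/Em 525/598 nm; 4-parameter Hill fit against DMSO and 10 uM DA3003.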

[5] = target: Luciferin 4-monooxygenase (Photinus pyralis) (UniProt P08659); assay: Primary firefly luciferase (FLuc) qHTS assay for identification of artifact compounds. (AID 1845220); also: nearly all actives have a fitted effect of over 60% in size
Summary of the method: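 qHTS, 15 min compound preincubation with substrate (10 uM luciferin, 10 uM ATP) at RT, then 10 nM FLuc; 5 min; luminescence; % inhibition vs no-enzyme/DMSO controls, 4-parameter Hill fit.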

[6] = Primary fluorescence-based thiol-reactive (MSTI) qHTS assay for identification of artifact compounds. (AID 1845221); also: nearly all actives have a fitted effect of over 65% in size; also: potency is read from the fitted curve at half-maximal effect;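 as to activity change, negative = thiol reactive: series mostly up to about 54 µM; thiol-reactive compounds lower the probe fluorescence signal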
Summary of the method: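 First, 4 uM MSTI in 2% DMSO/PBS pH 7.4 was dispensed; next, compounds were added; then plates sat 1 h at room temperature without light. Finally, emission at 598 nm was recorded.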

Cc1c(C)c(NCC(=O)N(C)C2CCN(Cc3ccc(C(N)=O)cc3)CC2)c(C)c(C)c1N
inactive: Potency [1] | Potency [2] | Potency [3] | Potency [4]

CCC(C)/C=C(C)/C=C/C1=CC2=C(Cl)C(=O)C(C)(OC(C)=O)C(=O)C2=CN1CCCCC(N)C(=O)O (stereo unspecified)
inactive: Potency [1] | Potency [5] | Potency [3]
active: Potency [6] 0.653 µM

C/C=C(/C)C(=O)OC1C(OC(C)=O)C23C(O)OC4(CCC5C6(C)CCC(OC7OC(C(=O)O)C(O)C(OC8OC(CO)C(O)C(O)C8OC8OC(C)C(O)C(O)C8OC8OCC(O)C(O)C8O)C7OC7OC(CO)C(O)C(O)C7O)C(C)(C)C6CCC5(C)C4(C)CC2OC(C)=O)C3CC1(C)C (stereo unspecified)
inactive: Potency [1] | Potency [2] | activity change, negative = thiol reactive [6] 196% [at 11.5 µM] | activity, negative = inhibition [3] 0.798% [at 11.6 µM] | redox activity (% of DA3003) [4] 6.91% [at 11.5 µM]

C/C1=C\CC(C)(C)/C=C/C/C(C(=O)O)=C/CC1
inactive: Potency [1] | Potency [2] | Potency [6] | Potency [3] | Potency [4]

CC(=O)c1ccc(O[C@@H]2OC[C@@H](O)[C@H](O)[C@H]2O[C@]2(CO)O[C@H](CO)[C@@H](O)[C@@H]2O)c(O)c1
inactive: Potency [1] | Potency [2] | Potency [3] | Potency [4]

CC(=O)O[C@H]1[C@H](OC(=O)C(C)C)[C@]2(C)OC3(CC[C@]2(C)[C@H]2CCC[C@]4(CO4)[C@]12C)COC(=O)C3 (stereo partly specified)
inactive: Potency [1] | Potency [2] | Potency [6] | Potency [3] | Potency [4]

C[C@@H]1C[C@H]2OC(=O)[C@@]3(C)CCC[C@](C)(C23)[C@@]1(O)CCC1=CC(=O)OC1O (stereo partly specified)
inactive: Potency [1] | Potency [5] | Potency [3]
active: Potency [6] 3.29 µM

O=C(O)c1cc(O[C@@H]2O[C@H](CO)[C@@H](O)[C@H](O)[C@H]2O)ccc1O
inactive: Potency [1] | Potency [2] | Potency [3] | Potency [4]

Cn1c2ccc(NC(=O)c3ccccc3)cc2c(=O)n2nc(C(=O)O)cc12
inactive: Potency [1] | Potency [2] | Potency [3] | Potency [4]

CCOc1ncc(S(=O)(=O)N2CCN(CC)CC2)cc1-c1nc2c(CC)n(CCOC)nc2c(=O)[nH]1
inactive: Potency [1] | Potency [5] | Potency [6] | Potency [3]

OC[C@@]1(O)CO[C@@H](OC[C@H]2O[C@@H](Oc3ccccc3)[C@H](O)[C@@H](O)[C@@H]2O)[C@@H]1O
inactive: Potency [1] | Potency [2] | Potency [3] | Potency [4]

CC(O)C1NC(=O)C2CCCN2C1=O (stereo unspecified)
inactive: Potency [1] | Potency [2] | Potency [6] | Potency [3] | Potency [4]

C[C@H]1/C=C/C=C/C=C/C=C/C=C/[C@@H](O)[C@H](C(=O)O)[C@H](O)C[C@H](O)CCC[C@H](O)C[C@H](O)C[C@H](O)[C@@H](C)C(=O)O[C@@H]1C
inactive: Potency [1] | Potency [2] | Potency [6] | Potency [3] | Potency [4]

CC1=CCC(O)C2(C)CCC3C(C)C(=O)OC3C12 (stereo unspecified)
inactive: Potency [1] | Potency [2] | Potency [6] | Potency [3] | Potency [4]

CCOC(=O)c1ccc(NC2CCCCC2)c(N)c1
inactive: Potency [1] | Potency [2] | Potency [3] | Potency [4]

O=C(O[C@H]1[C@H](Oc2ccc(O)cc2CO)O[C@H](CO)[C@@H](O)[C@@H]1O)c1ccccc1
inactive: Potency [1] | Potency [2] | Potency [3] | Potency [4]

COc1c2ccoc2nc2c(OC)c(O[C@@H]3O[C@@H](C)[C@H](O)[C@@H](O[C@@H]4O[C@H](CO)[C@@H](O)[C@H](O)[C@H]4O)[C@H]3OC(C)=O)ccc12
inactive: Potency [1] | Potency [5] | Potency [6] | Potency [3]

COc1ccc(-c2ccn(CC[C@](C)(C(=O)NO)S(C)(=O)=O)c(=O)c2)c(F)c1
inactive: Potency [1] | Potency [2] | Potency [3] | Potency [4]

O=C(C1OC1/C=C/c1ccc2c(c1)OCO2)N1CCCCC1 (stereo unspecified)
inactive: Potency [1] | Potency [2] | Potency [6] | Potency [3] | Potency [4]

COc1cc(O)c(C(=O)O)c(CCc2ccccc2)c1
inactive: Potency [1] | Potency [2] | Potency [6] | Potency [4]

CC(=O)NC(Cc1c[nH]c2ccccc(=O)c12)C(=O)O (stereo unspecified)
active: Potency [6] 5.32 µM
inactive: Potency [1] | Potency [5] | Potency [3]

CC(C)(O)[C@@H]1CC[C@]2(CO)[C@@H](O)CC[C@](C)(O)[C@H]2[C@@H]1O[C@@H]1O[C@H](CO)[C@@H](O)[C@H](O)[C@H]1O
inactive: Potency [1] | Potency [2] | Potency [6] | Potency [3] | Potency [4]

CC(=O)O[C@@H]1[C@@H](O)[C@H](C)O[C@@H](O[C@H]2[C@@H]3C=CO[C@@H](O[C@@H]4O[C@H](CO)[C@@H](O)[C@H](O)[C@H]4OC(C)=O)[C@@H]3[C@@]3(CO)O[C@@H]23)[C@@H]1OC(=O)/C=C/c1ccc(O)cc1
active: Potency [6] 6.3 µM
inactive: Potency [1] | Potency [2] | Potency [3] | Potency [4]
